ChEMBL document CHEMBL4513141, “CO-ADD screening of NIH (USA) - Clinical Collection” (2021)
Measured potencies and affinities stand elsewhere.

What was measured:
Klebsiella pneumoniae = settings: Concentration 20 uM; ASSAY_TEST Inhibition of Bacterial Growth; detection method Absorption (OD600); MEDIA CAMHB; plate type 384well; NBS; CORNING #3640; time 18 hr
Candida albicans = settings: 20 µM
Cryptococcus neoformans = settings: Concentration 20 uM; ASSAY_TEST Inhibition of Fungal Growth; detection method Resazurin; Absorption (OD600-OD570); plate type 384well; NBS; CORNING #3640

SMILES | Inhibition (Klebsiella pneumoniae) [%] | Inhibition (Candida albicans) [%] | Inhibition (Cryptococcus neoformans) [%]
O=C(O[C@@H]1Cc2c(O)cc(O)cc2O[C@@H]1c1cc(O)c(O)c(O)c1)c1cc(O)c(O)c(O)c1 [EPIGALOCATECHIN GALLATE] | 17.83 | 3.47 | -2.04
CC(C)N(CCC(C(N)=O)(c1ccccc1)c1ccccn1)C(C)C.O=P(O)(O)O (centres undefined) [DISOPYRAMIDE PHOSPHATE] | 5.68 | 3.35 | 0.14
CC1CCC[C@H](O)CCCCCc2cc(O)cc(O)c2C(=O)O1 (some centres undefined) | 3.64 | 2.99 | -2.51
C[C@H](CCC(=O)O)[C@H]1CC[C@H]2[C@@H]3C(=O)C[C@@H]4CC(=O)CC[C@]4(C)[C@H]3CC(=O)[C@]12C [DEHYDROCHOLIC ACID] | 5.88 | 3.92 | 2.23
CCCN1C[C@H](CSC)C[C@@H]2c3cccc4[nH]cc(c34)C[C@H]21.CS(=O)(=O)O [PERGOLIDE MESYLATE] | 13.95 | 2.85 | -3.89
CC(C)C(=O)Nc1ccc([N+](=O)[O-])c(C(F)(F)F)c1 [FLUTAMIDE] | 13.37 | 3.45 | 1.08
NC1=NC(=O)C(c2ccccc2)O1 (centres undefined) [PEMOLINE] | 13.09 | 1.75 | -5.45
C=C(C)[C@@H]1[C@H]2OC(=O)[C@@H]1[C@]1(O)C[C@H]3O[C@]34C(=O)O[C@H]2[C@]14C.CC(C)(O)[C@@H]1[C@H]2OC(=O)[C@@H]1[C@]1(O)C[C@H]3O[C@]34C(=O)O[C@H]2[C@]14C | 10.94 | 2.79 | -5.47
